PubChem BioAssay
Unmarked numbers belong to inactive results. Where a call stands in place of a potency, no number is given. For some assays here: Potency and affinity values are given separately. Active and inactive are the calls of the source. Unless noted, how the calls were made is not given here.

Key:
[1] = antimalarial activity against Dd2 strain (AID 2302;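 active means growth inhibition above 50% at the single 2 µM test dose, taken to imply half-maximal potency below 2 µM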); conditions: P. falciparum Dd2 in RBCs, LDH growth readout, 72 h; at 2 µM; active compounds read high
[2] = human hepatoma cell viability loss – ATP luminescence, cytotoxicity control for P. falciparum antimalarial project, primary screen (AID 2303;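 active means inhibition above 50%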); conditions: HepG2 viability, 24-48 h, at 10 µM, active compounds read high
[3] = molecular target: L-lactate dehydrogenase (Plasmodium falciparum (isolate CDC / Honduras)) (UniProt Q27743); experiment: PfLDH activity inhibition – cell lysate, 3D7 strain, counter-screen for P. falciparum growth inhibition project (AID 2304); conditions: P. falciparum 3D7 crude extract, LDH APAD/NBT absorbance; at 2 µM; active compounds read high
[4] = inhibition of 3D7 malaria parasite growth – strain 3D7 (AID 2306); conditions: P. falciparum 3D7 erythrocytic growth, LDH absorbance, 72 h; at 2 µM; active compounds read high
[5] = molecular target: Calcium-dependent protein kinase 1 (Plasmodium falciparum (isolate 3D7)) (UniProt P62344); experiment: PfCDPK1 kinase inhibitors, biochemical, TCAMS library (AID 1159585; cut-off not given, nearly all actives have IC50 up to about 0.98 µM;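 further: inhibitors leave more ATP so luminescence rises with inhibition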); conditions: recombinant PfCDPK1, Kinase-Glo ATP depletion luminescence
[6] = molecular target: Plasmodium falciparum protein kinase 6 (PK6, PF3D7_1337100) (UniProt Q8IDW1); experiment: PfPK6 kinase inhibitors, biochemical, TCAMS library (AID 1159586); conditions: recombinant PfPK6, Kinase-Glo ATP depletion luminescence
[7] = molecular target: Protein kinase 7 (PK7), Plasmodium falciparum 3D7 (PF3D7_0213400) (UniProt Q7YTF7); experiment: inhibition of Plasmodium PK7 catalytic activity – biochemical, TCAMS antimalarial set, Kinase-Glo luminescence (AID 1159587); conditions: recombinant PfPK7, Kinase-Glo ATP depletion luminescence
[8] = molecular target: Calcium-dependent protein kinase 4 (Plasmodium falciparum (isolate 3D7)) (UniProt Q8IBS5); experiment: PfCDPK4 kinase inhibitors, biochemical, TCAMS library (AID 1159588; cut-off not given, nearly all actives have IC50 up to about 0.91 µM); conditions: recombinant PfCDPK4, Kinase-Glo ATP depletion luminescence
Calcium-dependent protein kinase 4 (Plasmodium falciparum (isolate 3D7)), sequence (Q8IBS5 whole entry, looked up): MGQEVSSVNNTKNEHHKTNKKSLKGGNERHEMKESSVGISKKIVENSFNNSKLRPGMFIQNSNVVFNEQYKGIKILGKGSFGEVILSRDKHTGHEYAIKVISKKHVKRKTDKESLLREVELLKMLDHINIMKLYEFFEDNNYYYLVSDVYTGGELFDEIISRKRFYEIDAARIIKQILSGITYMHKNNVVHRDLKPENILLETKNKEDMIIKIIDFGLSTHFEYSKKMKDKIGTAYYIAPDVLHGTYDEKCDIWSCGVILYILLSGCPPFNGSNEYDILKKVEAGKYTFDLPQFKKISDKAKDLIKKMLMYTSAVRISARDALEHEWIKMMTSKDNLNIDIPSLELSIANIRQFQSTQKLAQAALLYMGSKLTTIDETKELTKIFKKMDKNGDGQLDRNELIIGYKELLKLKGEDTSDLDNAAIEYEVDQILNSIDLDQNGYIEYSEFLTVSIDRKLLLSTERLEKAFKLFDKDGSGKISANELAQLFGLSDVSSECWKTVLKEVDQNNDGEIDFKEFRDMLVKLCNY

Calcium-dependent protein kinase 1 (Plasmodium falciparum (isolate 3D7)), sequence (P62344 whole entry, looked up): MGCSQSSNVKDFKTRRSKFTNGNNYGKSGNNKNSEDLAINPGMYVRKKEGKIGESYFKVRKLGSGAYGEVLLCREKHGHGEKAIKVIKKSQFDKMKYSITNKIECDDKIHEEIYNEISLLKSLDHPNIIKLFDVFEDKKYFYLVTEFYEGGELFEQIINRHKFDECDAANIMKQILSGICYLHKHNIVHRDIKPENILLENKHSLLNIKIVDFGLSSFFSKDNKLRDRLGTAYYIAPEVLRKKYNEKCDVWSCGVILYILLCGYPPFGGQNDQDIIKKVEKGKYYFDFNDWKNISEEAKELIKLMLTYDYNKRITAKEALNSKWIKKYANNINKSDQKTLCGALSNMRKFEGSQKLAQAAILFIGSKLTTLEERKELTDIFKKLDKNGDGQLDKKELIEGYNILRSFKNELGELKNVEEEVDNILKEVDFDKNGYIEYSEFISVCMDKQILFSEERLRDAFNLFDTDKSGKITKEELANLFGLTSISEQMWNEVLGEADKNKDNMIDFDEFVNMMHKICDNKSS
Plasmodium falciparum protein kinase 6 (PK6, PF3D7_1337100), sequence (Q8IDW1 1-305): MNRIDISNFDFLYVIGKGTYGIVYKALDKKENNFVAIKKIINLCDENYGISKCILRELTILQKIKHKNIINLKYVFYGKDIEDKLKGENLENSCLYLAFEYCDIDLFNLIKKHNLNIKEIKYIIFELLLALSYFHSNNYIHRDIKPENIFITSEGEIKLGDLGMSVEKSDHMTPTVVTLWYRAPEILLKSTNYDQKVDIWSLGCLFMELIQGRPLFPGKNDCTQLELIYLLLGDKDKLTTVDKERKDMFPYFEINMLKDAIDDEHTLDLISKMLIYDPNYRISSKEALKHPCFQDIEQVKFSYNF
L-lactate dehydrogenase (Plasmodium falciparum (isolate CDC / Honduras)), sequence (Q27743 whole entry, looked up): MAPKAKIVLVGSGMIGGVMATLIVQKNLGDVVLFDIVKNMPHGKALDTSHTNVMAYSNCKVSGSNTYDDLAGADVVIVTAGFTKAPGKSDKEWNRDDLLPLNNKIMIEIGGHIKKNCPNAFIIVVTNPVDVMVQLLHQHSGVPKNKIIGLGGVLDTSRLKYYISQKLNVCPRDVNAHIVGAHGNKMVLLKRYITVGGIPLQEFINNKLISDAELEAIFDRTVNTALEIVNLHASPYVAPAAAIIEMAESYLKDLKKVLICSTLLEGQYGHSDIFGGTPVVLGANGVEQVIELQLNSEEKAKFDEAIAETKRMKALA
Protein kinase 7 (PK7), Plasmodium falciparum 3D7 (PF3D7_0213400), sequence (Q7YTF7 1-343): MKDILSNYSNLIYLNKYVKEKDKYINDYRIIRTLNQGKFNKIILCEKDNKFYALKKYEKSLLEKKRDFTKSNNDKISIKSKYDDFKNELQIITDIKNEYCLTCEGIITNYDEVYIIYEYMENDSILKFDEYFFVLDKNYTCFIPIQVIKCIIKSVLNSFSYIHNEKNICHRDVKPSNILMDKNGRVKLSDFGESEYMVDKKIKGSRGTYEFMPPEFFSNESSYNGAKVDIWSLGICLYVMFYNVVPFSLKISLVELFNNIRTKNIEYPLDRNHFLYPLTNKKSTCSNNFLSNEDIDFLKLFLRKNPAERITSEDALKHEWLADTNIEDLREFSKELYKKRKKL

Structure (SMILES) | growth inhibition [1] | inhibition [2] | inhibition [3] [%] | growth inhibition [4] | outcome [5] | outcome [6] | outcome [7] | outcome [8]
O=C(NC1CCN(CCN2CCC(c3cn(CCO)c4ccccc34)CC2)CC1)c1ccc(-c2ccc(C(F)(F)F)cc2)cc1 | 54% (active) | 30% | -1 | 98% (active) | inactive | inactive | inactive | inactive
CCC1(CC)CN(c2ccccc2)c2ccc(O)cc2S(=O)(=O)C1CC(C)C (stereo not given) | 89% (active) | -7% | 2 | 96% (active) | inactive | inactive | inactive | inactive
NCC1CCCN1Cc1ccc(-c2ccc(-c3nc4ccc(C(F)(F)F)cc4[nH]3)s2)cc1 (stereo not given) | 97% (active) | 31% | -3 | 102% (active) | inactive | inactive | inactive | inactive
CCC[C@@H]([C@@H](Cc1ccc(C)s1)C(=O)N[C@@H](CNC(C)=O)C(=O)Nc1nccs1)N(O)C=O | 96% (active) | -1% | 2 | 97% (active) | inactive | inactive | inactive | inactive
COc1ccc2nccc(N3CCC(NCCNCc4ccc5c(n4)NC(=O)CS5)C3)c2n1 (stereo not given) | 5% | -4% | -4 | 100% (active) | inactive | inactive | inactive | inactive
CS(=O)(=O)c1ccc2c(c1)CCN(CCC1CCC(NC(=O)C(=Cc3ccc(Cl)cc3Cl)c3ccc(-c4ccccc4)cc3)CC1)CC2 (stereo not given) | 16% | 33% | -1 | 81% (active) | inactive | inactive | inactive | inactive
O=C(CCOc1ccccc1)NCC1CCCO1 (stereo not given) | -11% | -10% | -3 | 92% (active) | inactive | inactive | inactive | inactive
Cc1cccc2[nH]c(-c3ccc(-c4ccc(CN5CCN(CCN6CCOCC6)CC5)cc4)s3)nc12 | 99% (active) | 41% | 3 | 100% (active) | inactive | inactive | inactive | inactive
CC(C)N(CCOc1ccc2c(c1)N(C(=O)Nc1cc(Br)cc(C(F)(F)F)c1)CC2)C(C)C | 100% (active) | 8% | 5 | 101% (active) | inactive | inactive | inactive | inactive
CCOC(=O)c1ccc(N2CCN(c3cc(C)ccc3C)CC2)c(NC(=O)Nc2ccc(Cl)c(Cl)c2)c1 | 42% | 7% | -2 | 100% (active) | inactive | inactive | inactive | inactive
Cc1cc(-c2ccc(Cl)cc2)c2c(N)c(C(=O)Nc3ccc(F)cc3)sc2n1 | 87% (active) | 12% | 0 | 97% (active) | inactive | inactive | inactive | inactive
COc1ccc(NC(=O)C=Cc2ccc(Oc3ccccc3Cl)c([N+](=O)[O-])c2)cc1OCCN(C(C)C)C(C)C | 97% (active) | 31% | 2 | 99% (active) | inactive | inactive | inactive | inactive
Cc1ccc(C(=O)Nc2cc(C(F)(F)F)cc(C(F)(F)F)c2)cc1[N+](=O)[O-] | 61% (active) | 17% | 1 | 101% (active) | inactive | inactive | inactive | inactive
O=C(Nc1ccc(Cl)c(C(F)(F)F)c1)NC1CCN(CCCCCNC(=O)[C@@H]2C[C@H]2c2ccc(Cl)c(Cl)c2)CC1 | 41% | 79% (active) | -1 | 100% (active) | inactive | inactive | inactive | inactive
NC1=NC2(CCCC2)C(c2ccc(Cl)c(Cl)c2)C(N)=N1 (stereo not given) | 3% | 7% | -1 | 92% (active) | inactive | inactive | inactive | inactive
Cc1ccc(C(=O)NC2CC2)cc1-c1ccc2c(cnn2S(=O)(=O)c2ccc(F)cc2)c1 | 69% (active) | 7% | -2 | 93% (active) | inactive | inactive | inactive | inactive
COc1cccc(NC(=O)NCCNc2ccnc(Nc3ccc(F)cc3)n2)c1 | 1% | 18% | 4 | 94% (active) | inactive | inactive | inactive | inactive
O=c1cc(NCCCCNCc2cccc(C(F)(F)F)c2)[nH]c2ccccc12 | 34% | 13% | -1 | 94% (active) | inactive | inactive | inactive | inactive
CC(C)(C)c1ccc2nc(-c3ccc(/C=C/C(=O)NCc4cccc(C(F)(F)F)c4)cc3)[nH]c2c1 | 11% | 31% | -16 | 93% (active) | inactive | inactive | inactive | inactive
Cc1cccc(NC(=O)N(Cc2cc3cc(C)cc(C)c3[nH]c2=O)C2CC2)c1 | 94% (active) | 3% | 2 | 97% (active) | inactive | inactive | inactive | inactive

Structure (SMILES) | growth inhibition [1] | inhibition [2] | inhibition [3] [%] | growth inhibition [4] | outcome [5] | outcome [6] | outcome [7] | outcome [8]
CCOc1cc(C(=O)NCc2cccc(C(F)(F)F)c2)ccc1-c1nc2ccc(Cl)cc2[nH]1 | 31% | 7% | -6 | 88% (active) | inactive | inactive | inactive | inactive
O=C(Nc1ccccc1)Nc1ccc(-c2cccc(-c3nc4ccc(C(F)(F)F)cc4[nH]3)c2)cc1 | 73% (active) | 59% (active) | 4 | 101% (active) | inactive | inactive | inactive | inactive
CCOc1c(Br)cc(Br)cc1CNCCCCNc1nc2ccccc2[nH]1 | 37% | 25% | -4 | 101% (active) | inactive | inactive | inactive | inactive
O=C(NCCCCN1CCC(c2ccc(-c3ccco3)cc2)CC1)c1ccc(NC(=O)c2ccc(Cl)cc2)cc1 | 97% (active) | 26% | 6 | 100% (active) | inactive | inactive | inactive | inactive
Cc1nnsc1C(=O)Nc1ccc(-c2cccc(-c3nc4c(C)cccc4[nH]3)c2)cc1 | 47% | 23% | 4 | 98% (active) | inactive | inactive | inactive | inactive
O=S(=O)(c1cccc2cccnc12)N1CCN(C2CCCCC2)CC1 | 10% | 15% | 1 | 96% (active) | inactive | inactive | inactive | inactive
NC(=O)C1CCN(Cc2cccc(-c3cccc(-c4nc5ccc(F)cc5[nH]4)c3)c2)CC1 | 7% | 15% | 3 | 100% (active) | inactive | inactive | inactive | inactive
CC(C)NCc1cccc(-c2cccc(-c3nc4ccccc4[nH]3)c2)c1 | 22% | 11% | -2 | 100% (active) | inactive | inactive | inactive | inactive
Cc1c(CCNC(=O)CCCN2CC(C)CC(C)C2)c2ccccc2n1C (stereo not given) | 100% (active) | 8% | -9 | 87% (active) | inactive | inactive | inactive | inactive
C=CCN(C(=O)c1ccc(Cl)c([N+](=O)[O-])c1)c1nc(-c2ccccc2)cs1 | 99% (active) | -13% | -6 | 100% (active) | inactive | inactive | inactive | inactive
Clc1ccccc1CCNCC1CCN(CC2CCCCC2)CC1 | 38% | 45% | -5 | 97% (active) | inactive | inactive | inactive | inactive
O=C(NC(c1ccc(Cl)cc1)c1ccc2cccnc2c1O)c1ccccc1 (stereo not given) | 80% (active) | 44% | -2 | 87% (active) | inactive | inactive | inactive | inactive
O=C(NCCN1CCCCC1)c1cc2cc(-c3ccccc3)ccc2n1S(=O)(=O)c1ccccc1 | -1% | 15% | 2 | 90% (active) | inactive | inactive | inactive | inactive
Cc1ccc(NC(=O)c2ccc3ncccc3c2)cc1OC1CCN(Cc2ccco2)C1 (stereo not given) | 42% | 9% | 2 | 86% (active) | inactive | inactive | inactive | inactive
Cc1cc(N2CCCN(CC3CCCCC3)CC2)nc(Nc2ccc(Br)cc2)n1 | 54% (active) | 24% | -1 | 95% (active) | inactive | inactive | inactive | inactive
COc1cc2c(c(OC)c1[N+](=O)[O-])C=CC1(O2)N(C)c2ccc([N+](=O)[O-])cc2C1(C)C (stereo not given) | 89% (active) | -13% | -5 | 92% (active) | inactive | inactive | inactive | inactive
CN1CCN(Cc2c(O)ccc3c(=O)c(Oc4ccc(C(C)(C)C)cc4)c(C(F)(F)F)oc23)CC1 | 88% (active) | -13% | 4 | 99% (active) | inactive | inactive | inactive | inactive
CCOc1ccc(C2CCN(CCCCNC(=O)c3ccc(NC(=O)c4ccc(Cl)cc4)cc3)CC2)c(Cl)c1 | 96% (active) | 32% | -2 | 101% (active) | inactive | inactive | inactive | inactive
c1ccc(C2=NN=C(c3ccccn3)[C@H]3[C@H]4C[C@@H]([C@@H]23)[C@@H]2[C@H]4[C@H]3C[C@@H]2c2ccccc23)nc1 | 77% (active) | 39% | -3 | 98% (active) | inactive | inactive | inactive | inactive
Cc1nnc2c(N(C(=O)NCCc3ccccc3)C(=O)NCCc3ccccc3)cc3cc(Cl)ccc3n12 | 34% | 0% | -5 | 91% (active) | inactive | inactive | inactive | inactive
